From PubChem BioAssay (Tox21)
Several values for one entry are separate records, joined by “and”; a condition that tells them apart may be missing. Equal values may be shown once. Inconclusive results are not listed. Where a call stands in place of a potency, no number is given. A number with no mark means an inactive call. Activity calls are given as the source filed them. Calls come from the whole dose curve; as a rule, active = well fitted activation curve with a large enough effect in the repeat runs; inconclusive = weak or mixed curves; inactive = flat fitted curve, though single readings scatter.
Potency is the fitted concentration of half-maximal effect.

Assay: A CellTox Green Cytotoxicity Assay to monitor cytotoxicity in HepG2 cells - 24 hour (AID 1224878); note: nearly all actives have a fitted effect of over 45% in size
Details: CellTox Green fluorescence; series mostly up to 76.8 µM
From the text: National Center for Advancing Translational Sciences [NCATS]
NIH Chemical Genomics Center [NCGC]
U.S. Environmental Protection Agency [EPA]
National Institutes of Environmental Health Sciences [NIEHS]
National Toxicology Program [NTP]
Cell-based models are critical for drug discovery. Determining the natural cytotoxic effects resulting from test compounds is an essential research activity. A CellTox Green Cytotoxicity Assay to monitor cytotoxicity in real time of continues cell culture during 40 hours of the compound treatment was used to screen Tox21 10K library compounds in HepG2 cells. CellTox Green Cytotoxicity Assay is a nonlytic, homogeneous, biofluorescent method to measure cytotoxicity in cell culture after experimental manipulation. The assay system uses a proprietary asymmetric cyanine dye that is excluded from viable cells but preferentially stains the dead cell's DNA. […] Viable cells produce no appreciable increases in fluorescence. Therefore, the fluorescence signal produced by the binding interaction with dead cell DNA is proportional to cytotoxicity.
The mixture of HepG2 cell suspension and reagents were dispensed at 600cells/6 ul/well in 1536-well tissue culture treated black solid bottom plates using a Multidrop dispenser. After the assay plates were incubated at a 37 C/5% CO2 incubator for 5 hours, 23 nL of compounds dissolved in DMSO, positive and negative controls was transferred to the assay plate by a pintool work station. The plates were incubated at 37 C for 40 hours. The fluorescence intensity were measured at 0h, 8h, 16h, 24h, 32h and 40h time points using ViewLux plate reader during compound treatment.
For `CC1(C)COCN1`, the Potency was “inactive”. With `COC(=O)NCCC[Si](OC)(OC)OC` the Potency was “inactive”. With `CCCCCCCC(=O)OCC` the Potency was “inactive”. With `Clc1ccc(C(c2ccccc2Cl)C(Cl)Cl)cc1` (stereo not given) the Potency was “inactive”. With `CCC(=O)CC(C)CC` (stereo not given) the cytotoxicity was 8.2% [at 0.29 µM]. For `CC(C)CCOCCC(C)C`, the Potency was “inactive”. In the case of `Cc1c(-c2ccc(O)cc2)n(Cc2ccc(OCCN3CCCCCC3)cc2)c2ccc(O)cc12`, the Potency is reported as 19 µM (active). For `CCCCCCCCCCCCCOP(=O)(O)O`, the Potency was “inactive”. In the case of `NCCCCCCNCCCCCCN`, the Potency is reported as “inactive”. For `CCCSS/C(CCO)=C(\C)N(C=O)Cc1cnc(C)nc1N`, the Potency was “inactive”. With `O=C1NC2CCCCN2C12CCN(CCCN1c3ccccc3CCc3ccc(Cl)cc31)CC2` (stereo not given) the Potency was 23.9 µM (active). For `O=C[C@H](O)[C@H](O)[C@H](O)CO`, the Potency was “inactive”. For `CCCC(=O)OCC(COC(=O)CCC)OC(=O)CCC`, the Potency was “inactive”. For `CC1(C)C(=O)N(CO)C(=O)N1CO`, the Potency was “inactive”. With `CCCCCCCCCCCCCCNCCO` the Potency was 7.56 µM (active). In the case of `CC(=O)Nc1ccc(O)cc1`, the Potency is reported as “inactive”. For `N#CSCSc1nc2ccccc2s1`, the Potency was 43.6 µM (active). In the case of `C[C@@]12C(=O)OC(=O)[C@]1(C)C1CCC2O1`, the Potency is reported as 19 µM (active). For `Nc1ccc2cc3ccc(N)cc3nc2c1`, the Potency was 49 µM (active) and 23.9 µM (active). For `CC(C)c1ccc(O)c(C(C)C)c1`, the Potency was 27.5 µM (active). In the case of `CC(=O)C=O`, the Potency is reported as “inactive”. For `OCCN1CN(CCO)CN(CCO)C1`, the Potency was “inactive”. In the case of `CCN(CC)CCSC(=O)C(c1ccccc1)c1ccccc1`, the Potency is reported as “inactive”. With `CCOC(=O)CN` the Potency was “inactive”. For `CCCCCCOc1cc(C)c(O)c(C)c1C`, the Potency was 24.8 µM (active). For `CN(C)c1ccc(N=NS(=O)(=O)O)cc1`, the Potency was “inactive”. For `COCC(=O)O[C@]1(CCN(C)CCCc2nc3ccccc3[nH]2)CCc2cc(F)ccc2[C@@H]1C(C)C`, the Potency was 13.4 µM (active). In the case of `O=C(O)CC(=O)O`, the Potency is reported as “inactive”. With `Cc1cncc(C)c1` the Potency was “inactive”. With `O=S(=O)(O)CCCN1CCOCC1` the Potency was “inactive”. With `O=c1cccc[nH]1` the Potency was “inactive”. For `CC1CCCCN1CCCOC(=O)c1ccc(OC2CCCCC2)cc1` (stereo not given), the Potency was 26.8 µM (active). In the case of `CCN(CC)CCNc1ccc(CO)c2sc3ccccc3c(=O)c12`, the Potency is reported as 16.9 µM (active). In the case of `O=C1c2c(O)ccc([N+](=O)[O-])c2C(=O)c2c([N+](=O)[O-])ccc(O)c21`, the Potency is reported as “inactive”. In the case of `CC1CCCCC1`, the Potency is reported as “inactive”. In the case of `CC1=C(/C=C/C(C)=C/C=C/C(C)=C\C=O)C(C)(C)CCC1`, the Potency is reported as “inactive”. For `Oc1c(Br)cc(Br)c2cccnc12`, the Potency was “inactive”. In the case of `CCC1CCCCC1`, the Potency is reported as “inactive”. With `CCCCOC(=O)C(C)CC` (stereo not given) the Potency was “inactive”. With `Cn1cnc2ncnc(N)c21` the Potency was “inactive”.
